Assay results as given in PubChem BioAssay (NCI).
This is part of a sample that, as a whole, favours compounds with a hit. Of some 79,000 tested, about 15% had one in any assay. The source made the active and inactive calls. Cut-off read from the data, not from the text of the source: active = growth inhibition above about 70%; inactive = the rest.

Key:
[1] = NCI Yeast Anticancer Drug Screen. Data for the rad50 strain (AID 155);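 note: 0% = growth of vehicle-only cultures of the same strain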; conditions: S. cerevisiae rad50 strain growth inhibition, active compounds read high
Summary of the method: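 Yeast carrying a defined DNA repair defect were exposed to test compounds, and growth was compared with vehicle-treated controls to give percent inhibition.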

[2] = NCI Yeast Anticancer Drug Screen. Data for the mec2-1 strain (AID 157); conditions: S. cerevisiae mec2-1 strain, active compounds read high
Summary of the method: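 Yeast mec2-1 mutant treated with compound. Readout: growth inhibition vs vehicle controls.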

[3] = NCI Yeast Anticancer Drug Screen. Data for the sgs1 mgt1 strain (AID 161);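 note: 0% = growth of cultures given vehicle only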; conditions: S. cerevisiae sgs1 mgt1 strain, active compounds read high
Summary of the method: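 Test agents were incubated with a DNA-repair-mutant yeast strain. Growth was then read and compared against vehicle-treated controls.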

[4] = NCI Yeast Anticancer Drug Screen. Data for the cln2 rad14 strain (AID 165);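 note: 0% = growth equal to vehicle treated cultures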; conditions: S. cerevisiae cln2 rad14 strain, active compounds read high
Summary of the method: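 cln2 rad14 yeast strain; compound exposure; growth inhibition read vs vehicle controls.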

[5] = NCI Yeast Anticancer Drug Screen. Data for the bub3 strain (AID 167); conditions: S. cerevisiae bub3 mutant strain, active compounds read high
Summary of the method: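 Compounds were applied to a genetically altered yeast strain carrying a cell-cycle control defect. Growth inhibition was scored against vehicle-treated controls.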

[6] = NCI Yeast Anticancer Drug Screen. Data for the mlh1 rad18 strain (AID 175); conditions: S. cerevisiae mlh1 rad18 strain growth inhibition, active compounds read high
Summary of the method: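 Yeast w/ defined DNA-repair lesions; compound exposure; growth vs vehicle controls → % inhibition.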

[7] = at 5.0 µM (retest, dose inferred, filed as 0.5)
[8] = at 50.0 µM (retest, dose inferred, filed as 5.0)

Measured: growth inhibition

CCCCOC(=O)c1nc(N(CC2CCCCC2)C(=O)NC)sc1NC(=O)NC
inactive: [1]; [7] -3% | [1]; at 50.0 µM 10.5% | [2]; [7] -3% | [2]; at 50.0 µM 0.85% | [3]; [7] -18% | [3]; at 50.0 µM 8.7% | [4]; [7] -3% | [4]; at 50.0 µM 1.6% | [5]; [7] 0% | [5]; at 50.0 µM -1.65% | [6]; [7] 5% | [6]; at 50.0 µM 29.2%
active: [1]; [8] 92% | [2]; [8] 95% | [3]; [8] 97% | [4]; [8] 95% | [5]; [8] 95% | [6]; [8] 96%

CC1(C)c2ccccc2-c2nc3ccccc3cc2C1Br (configuration not stated)
inactive: [1]; [7] -1% | [1]; [8] 29% | [1]; at 50.0 µM 37.6% | [2]; [7] -4% | [2]; [8] 26% | [2]; at 50.0 µM 46.7% | [3]; [7] -4% | [3]; [8] 23% | [4]; [7] -22% | [4]; [8] 4% | [4]; at 50.0 µM 44.3% | [5]; [7] 2% | [5]; [8] 59% | [6]; [7] -1% | [6]; [8] 27%
active: [3]; at 50.0 µM 73.7% | [5]; at 50.0 µM 95% | [6]; at 50.0 µM 70.5%

COC(=O)/C(=C\c1cn(C(C)=O)c2ccccc12)P(=O)(OC)OC
active: [2]; [8] 70% | [3]; at 50.0 µM 70.8% | [5]; [8] 73% | [5]; at 50.0 µM 78.5% | [6]; at 50.0 µM 75.8%
inactive: [1]; [7] 9% | [1]; [8] 21% | [1]; at 50.0 µM 41.8% | [2]; [7] 5% | [2]; at 50.0 µM 62.6% | [3]; [7] 2% | [3]; [8] 51% | [4]; [7] 31% | [4]; [8] 38% | [4]; at 50.0 µM 63.9% | [5]; [7] -24% | [6]; [7] 16% | [6]; [8] 69%

O=C(N/C(=C/c1ccc(Cl)cc1Cl)c1nc2ccccc2s1)c1ccccc1
inactive: [1]; [7] 27% | [2]; [7] 13% | [3]; [7] 56% | [4]; [7] 14% | [5]; [7] 31% | [6]; [7] 26%
active: [1]; [8] 98% | [1]; at 50.0 µM 98.6% | [2]; [8] 98% | [2]; at 50.0 µM 97.7% | [3]; [8] 99% | [3]; at 50.0 µM 98.9% | [4]; [8] 98% | [4]; at 50.0 µM 98.1% | [5]; [8] 98% | [5]; at 50.0 µM 98% | [6]; [8] 98% | [6]; at 50.0 µM 98.2%

CC(=O)C1CCC2C1(C)CC1OC13C21C=CC2(CC(O)CCC23C)C2C(=O)OC(=O)C21 (configuration not stated)
active: [1]; [8] 98% | [1]; at 50.0 µM 99.4% | [2]; [8] 97% | [2]; at 50.0 µM 91.5% | [3]; [8] 99% | [3]; at 50.0 µM 99.3% | [4]; [8] 98% | [4]; at 50.0 µM 99.6% | [5]; [8] 98% | [5]; at 50.0 µM 95.7% | [6]; [8] 99% | [6]; at 50.0 µM 99.2%
inactive: [1]; [7] -1% | [2]; [7] 4% | [3]; [7] 2% | [4]; [7] 3% | [5]; [7] 2% | [6]; [7] 23%

c1ccc([P+](c2ccccc2)(c2ccccc2)C2c3ccccc3-c3ccccc32)cc1
active: [1]; [8] 98% | [1]; at 50.0 µM 91.2% | [2]; [8] 98% | [2]; at 50.0 µM 92.8% | [3]; [7] 86% | [3]; [8] 99% | [3]; at 50.0 µM 89.5% | [4]; [8] 97% | [4]; at 50.0 µM 88.5% | [5]; [8] 99% | [5]; at 50.0 µM 86.5% | [6]; [8] 98% | [6]; at 50.0 µM 86.2%
inactive: [1]; [7] 68% | [2]; [7] 55% | [4]; [7] 31% | [5]; [7] 57% | [6]; [7] 69%

CCOC(=O)N1CCN(C=S)CC1
inactive: [1]; [7] -8% | [1]; [8] 6% | [1]; at 50.0 µM 31.1% | [2]; [7] 0% | [2]; [8] -7% | [2]; at 50.0 µM -23.3% | [3]; [7] -5% | [3]; [8] -17% | [3]; at 50.0 µM 57.7% | [4]; [7] 17% | [4]; [8] 31% | [4]; at 50.0 µM 15.8% | [5]; [7] 8% | [5]; [8] 31% | [5]; at 50.0 µM 24% | [6]; [7] -5% | [6]; [8] -1% | [6]; at 50.0 µM 38.2%

Cc1ccc2c(c1)C1C(CC2)C2C(=O)OC(=O)C2C2CCc3ccc(C)cc3C21 (configuration not stated)
inactive: [1]; [7] 35% | [1]; at 50.0 µM 35.4% | [2]; [7] 21% | [2]; at 50.0 µM 14.3% | [3]; [7] 6% | [3]; at 50.0 µM 1.35% | [4]; [7] 20% | [4]; at 50.0 µM 0.4% | [5]; [7] 19% | [5]; at 50.0 µM 10.3% | [6]; [7] 29% | [6]; at 50.0 µM 38.4%
active: [1]; [8] 97% | [2]; [8] 98% | [3]; [8] 99% | [4]; [8] 90% | [5]; [8] 97% | [6]; [8] 98%

Cc1ccc(/C=C2\CCCC(CN(C)C)C2=O)cc1 (configuration not stated)
active: [1]; [8] 95% | [2]; [8] 99% | [3]; [8] 96% | [3]; at 50.0 µM 78.5% | [4]; [8] 97% | [5]; [8] 99% | [6]; [8] 96%
inactive: [1]; [7] -12% | [1]; at 50.0 µM 61.5% | [2]; [7] -4% | [2]; at 50.0 µM 62.5% | [3]; [7] -16% | [4]; [7] 6% | [4]; at 50.0 µM 41.4% | [5]; [7] -31% | [5]; at 50.0 µM 49.3% | [6]; [7] -13% | [6]; at 50.0 µM 52.4%
